Data reported in the supplement of paper PMC13380429.
Values without a mark were called inactive.

These compounds were tested on Vero E6 infected with SARS-CoV-2 (assay: inhibition of SARS-CoV-2 cytopathic effect; higher = more antiviral protection, active = above 15). Details: 100 nM; 48 h.

Structure (SMILES) | inhibition of SARS-CoV-2 cytopathic effect
Cc1ccc2c(c1)[C@]13CCCC[C@@H]1[C@H](C2)N(C)CC3 [dimemorfan] | 0.04%
Oc1ccc([C@H]2COc3cc(O)ccc3C2)cc1 [equol] | -2.88%
Nc1ccc(S(=O)(=O)NC(=O)c2ccccc2)cc1 [sulfabenzamide] | -1.3%
NC(=O)N/N=C/c1ccc(Oc2ccc(F)cc2)cc1 | -0.81%
CC(=O)N[C@@H](Cc1c[nH]c2ccccc12)C(=O)OCc1cc(C(F)(F)F)cc(C(F)(F)F)c1 | 2.32%
COc1cc(OC)nc(O[C@H](C(=O)O)C(OC)(c2ccccc2)c2ccccc2)n1 [darusentan] | 0.62%
C[N+](C)(C)CCCCCC[N+](C)(C)C [hexamethonium] | 0.44%
COC(=O)C1=C(C#N)NC(C)=C(C(=O)OC(C)C)C1c1cccc([N+](=O)[O-])c1 (stereo not given) [nilvadipine] | 0.29%
CC(=O)N(CC(O)CN(C(C)=O)c1c(I)c(C(=O)NCC(O)CO)c(I)c(C(=O)NCC(O)CO)c1I)c1c(I)c(C(=O)NCC(O)CO)c(I)c(C(=O)NCC(O)CO)c1I (stereo not given) [iodixanol] | 2.34%
CN(C)CCCNC(=O)c1ccc(-c2cc(O)c3ncccc3c2)cc1 | 1.01%

Same assay, conditions: 833.33 nM; 48 h

Structure (SMILES) | inhibition of SARS-CoV-2 cytopathic effect
Cc1cnc(Nc2ccc(N3CCN(C)CC3)cc2)nc1Nc1cccc(S(=O)(=O)NC(C)(C)C)c1 | -7.25%
CC[C@H](C)[C@@H]1NC(=O)[C@H](Cc2ccc(O)cc2)NC(=O)[C@@H](N)CSSC[C@@H](C(=O)N2CCC[C@H]2C(=O)N[C@@H](CC(C)C)C(=O)NCC(N)=O)NC(=O)[C@H](CC(N)=O)NC(=O)[C@H](CCC(N)=O)NC1=O [oxytocin] | 0.66%
CCN(C(C)=O)c1cccc(-c2ccnc3c(C#N)cnn23)c1 | -0.59%
CC1Sc2c(C(=O)O)c(=O)c3cc(F)c(N4CCNCC4)cc3n21 (stereo not given) [ulifloxacin] | 1.61%
COc1cc(OC)c(/C=C/S(=O)(=O)Cc2ccc(OC)c(OP(=O)(O)O)c2)c(OC)c1 [briciclib] | -0.82%
Cc1ccc(/C=C2\CNC/C(=C\c3ccc(C)cc3)C2=O)cc1 | -0.34%
CC[C@H](C)C[C@H](C)CCCCCCCCC(=O)N[C@H]1C[C@@H](O)[C@@H](NCCN)NC(=O)[C@@H]2[C@@H](O)CCN2C(=O)[C@H]([C@H](O)CCN)NC(=O)[C@H]([C@H](O)[C@@H](O)c2ccc(O)cc2)NC(=O)[C@@H]2C[C@@H](O)CN2C(=O)[C@H]([C@@H](C)O)NC1=O [caspofungin] | 0.425%
NC(=O)c1ccccc1O [salicylamide] | 3.83%
COc1ccc(-c2nc(C(=O)N3CCN(C)CC3)sc2-c2ccc(OC)cc2)cc1 | -2.37%
O=C(NC(=O)c1c(F)cccc1F)Nc1cc(Cl)c(OC(F)(F)C(F)C(F)(F)F)cc1Cl (stereo not given) [lufenuron] | 2.95%
Cc1onc(-c2ccccc2)c1-c1ccc(S(N)(=O)=O)cc1 [valdecoxib] | 3.3%
O=C(O)CNC(=O)c1ccccc1 [hippuric-acid] | 1.76%
CC(=O)c1ccc2c(c1)N(CCCN1CCC(CCO)CC1)c1ccccc1S2 [piperacetazine] | 0.28%
Cn1c(=O)c(F)c(Nc2ccc(I)cc2F)c2c(=O)n(C[C@@H](O)CO)cnc21 | -11.6%
CC(C)Oc1ccc(-c2nc(-c3cccc4c3CC[C@H]4NCCC(=O)O)no2)cc1C#N | 2.4%
CCOc1nc2cccc(C(=O)OC(C)OC(=O)OC3CCCCC3)c2n1Cc1ccc(-c2ccccc2-c2nn[nH]n2)cc1 (stereo not given) [candesartan-cilexetil] | -3.03%
CC(C)(C)CC(C)(C)c1ccc(OCCOCC[N+](C)(C)Cc2ccccc2)cc1 [benzethonium] | -9.21%
COc1ccc(NC(=O)c2ccc(-c3ccc(-c4noc(C)n4)cc3C)cc2)cc1OCCN(C)C | -0.17%
CCCn1cnc2c1c(=O)n(CCCCC(C)=O)c(=O)n2C [propentofylline] | 2.05%
Cc1cc(C)c(CNC(=O)c2cc(-c3ccc(CN4CCOCC4)cc3)cc3c2cnn3C2CCCC2)c(=O)[nH]1 | -1.29%
